The values that follow come from PubChem BioAssay (EPA / NIEHS).

Where “and” joins values, the source holds several entries; their conditions need not be identical. Equal entries are not always repeated. Calls of active or inactive are those of the source. The calls were made as follows: active = hit-call score of the fitted dose curve at least 0.9, where 1 is the maximum; inactive = score below 0.9.

Experiment [1] concerns the target Transcription factor E2F1 (Homo sapiens) (UniProt Q01094). The experiment can be described thus: ATG_E2F_CIS: Attagene CIS-FACTORIAL HepG2 Assay for human E2F Transcription Factor 1 (AID 2282935). Conditions: HepG2 Attagene cis-reporter, E2F reporter RNA transcripts; actives raise or lower the signal. The essentials:
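Fluorescent RT-PCR products, digested with HpaI for 2 h at 37 C, are separated by capillary electrophoresis. Source RNA comes from transfected HepG2 cultures treated for 24 h.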

The nature of experiment [2]: ATG_E_Box_CIS: Attagene CIS-FACTORIAL HepG2 Assay for human Enhancer Box (E-box) (AID 2282936). The conditions noted are these: HepG2 E-box cis-reporter transcription, actives raise or lower the signal. In a few lines:
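Fluorescent reporter fragments separated by capillary electrophoresis gave the signal; mRNA came from HepG2 cells transfected with cis-element reporters and treated 24 h. Curves fitted bidirectionally relative to DMSO controls.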

Experiment [3] can be described thus: ATG_M_61_CIS: Attagene CIS-FACTORIAL HepG2 Assay for M61 Transcription Factor (Internal Marker) (AID 2282937). Conditions: HepG2 Attagene CIS-FACTORIAL M61 internal marker reporter; actives raise or lower the signal. In a few lines: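 Endogenous transcription factor activity in HepG2 is read through transiently transfected cis-element reporter units. After 24 h dosing, RNA undergoes reverse transcription, PCR and primer extension with 6-FAM before capillary electrophoresis; DMSO-referenced bidirectional fit.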

Experiment [4] in a line: ATG_EGR_CIS: Attagene CIS-FACTORIAL HepG2 Assay for human Early Growth Response 1 (EGR1) (AID 2282938). Conditions: HepG2 Attagene CIS-FACTORIAL EGR reporter mRNA; actives raise or lower the signal. The essentials: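 Activity is taken as induction or loss of reporter mRNA versus DMSO, fitted bidirectionally. Transcripts from cis-regulated reporter units in transiently transfected HepG2 were measured after 24 h by RT-PCR with capillary electrophoresis.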

The nature of experiment [5]: ATG_M_19_CIS: Attagene CIS-FACTORIAL HepG2 Assay for M19 Transcription Factor (Internal Marker) (AID 2282939). The conditions noted are these: HepG2 Attagene CIS-FACTORIAL M19 internal marker reporter; actives raise or lower the signal. The essentials: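 HepG2 cells transiently transfected with cis-regulated multiplexed reporter units, dosed 24 h. Reporter mRNA quantified by RT-PCR and capillary electrophoresis; internal background marker fitted bidirectionally versus DMSO.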

A short description of experiment [6]: ATG_ERE_CIS: Attagene CIS-FACTORIAL HepG2 Assay for Estrogen Response Element (ERE) (AID 2282940). Conditions: HepG2 ERE cis-reporter, Attagene RNA transcript; actives raise or lower the signal. The essentials: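 HepG2 cells transiently transfected with multiplexed cis-element reporter units, measuring endogenous transcription factor activity; ERE reporter mRNA quantified after 24 h exposure by RT-PCR, fluorescent labelling, HpaI digestion and capillary electrophoresis. Bidirectional change versus DMSO.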

Experiment [7] addresses Hepatocyte nuclear factor 3-beta (Homo sapiens) (UniProt Q9Y261). The experiment can be described thus: ATG_FoxA2_CIS: Attagene CIS-FACTORIAL HepG2 Assay for human Forkhead box A2 (FOXA2) (AID 2282942). The conditions noted are these: HepG2 cis-reporter transcription factor activity, 24 h; actives raise or lower the signal. The essentials: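 Reporter transcript induction is measured by fluorescence after capillary electrophoresis of RT-PCR products from HepG2 cells exposed 24 h. Cis-regulated reporter units report endogenous factor activity; curves fitted both directions against DMSO.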

Experiment [8] in a line: ATG_FoxO_CIS: Attagene CIS-FACTORIAL HepG2 Assay for human Forkhead box O (FoxO) (AID 2282943). The conditions noted are these: HepG2 Attagene cis-reporter, FoxO element, mRNA; actives raise or lower the signal. In a few lines: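 Human hepatoma HepG2 cells carry transiently introduced reporter transcription units controlled by cis promoter elements. Chemical treatment lasted 24 h, and mRNA signal was compared with DMSO.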

The nature of experiment [9]: ATG_GATA_CIS: Attagene CIS-FACTORIAL HepG2 Assay for human GATA Binding Protein (AID 2282944). The conditions noted are these: HepG2 GATA cis-element reporter, Attagene multiplex mRNA; actives raise or lower the signal. The essentials: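 HepG2 cells transiently transfected with multiplexed cis-element reporter units measure endogenous GATA activity; after 24 h compound exposure, reporter mRNA quantified by RT-PCR and capillary electrophoresis. Changes fitted in both directions vs DMSO.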

Experiment [10] can be described thus: ATG_GLI_CIS: Attagene CIS-FACTORIAL HepG2 Assay for human Zinc Finger Protein GLI1 (AID 2282945). The conditions noted are these: HepG2, Attagene cis-factorial reporter mRNA, GLI element; actives raise or lower the signal. In a few lines:
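Bidirectional curve fits relative to DMSO, using reporter mRNA levels from RT-PCR plus capillary electrophoresis. Cells were HepG2 transiently carrying cis-regulated reporter constructs, harvested 24 h after dosing.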

The nature of experiment [11]: ATG_GRE_CIS: Attagene CIS-FACTORIAL HepG2 Assay for human Glucocorticoid Response Elements (GRE) (AID 2282947). The conditions noted are these: HepG2 GRE cis-reporter, Attagene multiplex mRNA; actives raise or lower the signal. The essentials:
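Multiplexed cis-reporter mRNA induction, HepG2, 24 h post-dose. RT-PCR, FAM-labelled, HpaI-digested amplicons by CE. Bidirectional fit vs DMSO.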

The nature of experiment [12]: ATG_ISRE_CIS: Attagene CIS-FACTORIAL HepG2 Assay for human Interferon Regulatory Factor 1 (IRF1) binding to an Interferon-Stimulated Response Element (ISRE) (AID 2282948). Conditions: HepG2 ISRE cis-reporter (Attagene), mRNA transcription readout; actives raise or lower the signal. In a few lines:
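Signal reflects induction or loss of ISRE-linked reporter mRNA in transiently transfected HepG2 cells after a 24 h treatment, detected by fluorescent RT-PCR fragments on capillary electrophoresis and normalised to DMSO.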

A short description of experiment [13]: ATG_M_32_CIS: Attagene CIS-FACTORIAL HepG2 Assay for M32 Transcription Factor (Internal Marker) (AID 2282949).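 Also: background control marker of the multiplexed CIS panel rather than a real target.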 The conditions noted are these: HepG2 Attagene cis-factorial M32 reporter, mRNA; actives raise or lower the signal. In a few lines:
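Transient MRTU transfection of HepG2; 24 h compound treatment; TriZol RNA, oligo(dT) RT, reporter PCR, 6-FAM primer extension, HpaI cut, CE. Gain/loss of signal vs DMSO.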

The nature of experiment [14]: ATG_M_06_CIS: Attagene CIS-FACTORIAL HepG2 Assay for M06 Transcription Factor (Internal Marker) (AID 2282950). The conditions noted are these: HepG2 Attagene CIS-FACTORIAL M06 internal marker reporter; actives raise or lower the signal. In a few lines: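 Internal background marker within multiplexed cis-reporter HepG2 system. Cells transiently transfected, dosed 24 h; reporter mRNA measured by RT-PCR, HpaI digestion and capillary electrophoresis. Bidirectional fit relative to DMSO.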

Experiment [15] addresses Hypoxia-inducible factor 1-alpha (Homo sapiens) (UniProt Q16665). The experiment can be described thus: ATG_HIF1a_CIS: Attagene CIS-FACTORIAL HepG2 Assay for human Hypoxia Inducible Factor 1 (HIF1A) (AID 2282951). The conditions noted are these: HepG2 Attagene cis-factorial HIF1a reporter transcription; actives raise or lower the signal. The essentials: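 Fluorescence intensity of capillary-separated, 6-FAM-labelled reporter amplicons gives mRNA induction in HepG2 cells carrying transfected cis-promoter reporter units; cells exposed 24 h, responses fitted up or down from DMSO.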

A short description of experiment [16]: ATG_MRE_CIS: Attagene CIS-FACTORIAL HepG2 Assay for human Metal Responsive Element (MRE) (AID 2282954). Conditions: HepG2 MRE cis-reporter transcription, Attagene multiplex; actives raise or lower the signal. In a few lines:
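Multiplexed cis-reporter assay in human HepG2 liver cells, 24 h incubation with test chemical. Reporter transcripts measured by RT-PCR and capillary electrophoresis; values from bidirectional curve fitting versus DMSO.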

Experiment [17] addresses Hepatocyte nuclear factor 6 (Homo sapiens) (UniProt Q9UBC0). The experiment can be described thus: ATG_HNF6_CIS: Attagene CIS-FACTORIAL HepG2 Assay for human Hepatocyte Nuclear Factor 6 (HNF6) (AID 2282952). Conditions: HepG2 Attagene cis-factorial HNF6 reporter transcription; actives raise or lower the signal. In a few lines: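 Endogenous factor activity read in transiently transfected HepG2 via promoter-regulated reporter transcripts. RNA harvested 24 h post-dosing, reverse-transcribed, PCR-amplified, FAM-labelled, HpaI-digested and resolved by capillary electrophoresis; fitted in both directions against DMSO.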

In experiment [18] the target is Heat shock factor protein 1 (Homo sapiens) (UniProt Q00613). Briefly: ATG_HSE_CIS: Attagene CIS-FACTORIAL HepG2 Assay for human Heat Shock Transcription Factor 1 (HSE) (AID 2282953). The conditions noted are these: HepG2 HSE cis-reporter, Attagene RNA transcription; actives raise or lower the signal. In a few lines:
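HepG2 cells transfected with cis-promoter reporter units sensing endogenous transcription factor activity; reporter mRNA quantified 24 h post-dose by RT-PCR and capillary electrophoresis of 6-FAM-labelled products. Bidirectional fitting against DMSO.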

Experiment [19] in a line: ATG_PBREM_CIS: Attagene CIS-FACTORIAL HepG2 Assay for human Phenobarbital-responsive Enhancer Module (PBREM) (AID 2282955). The conditions noted are these: HepG2 PBREM cis-reporter, Attagene multiplexed transcription; actives raise or lower the signal. In a few lines: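 Cells were transfected with cis-element reporter units and treated for 24 h, after which RNA was extracted and reporter transcripts measured by RT-PCR and capillary electrophoresis.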

Experiment [20] is described as follows: ATG_Ets_CIS: Attagene CIS-FACTORIAL HepG2 Assay for human Erythroblast Transformation Specific (ETS) (AID 2282941). Conditions: HepG2 ETS cis-reporter transcription, actives raise or lower the signal. The essentials: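 Multiplexed reporter transcript profiling: HepG2, 24 h treatment, total RNA to cDNA, PCR, 6-FAM labelling, HpaI cut, capillary electrophoresis. Gain- or loss-of-signal fitted against DMSO.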

Chain of Hepatocyte nuclear factor 6 (Homo sapiens) (Q9UBC0 whole entry, looked up): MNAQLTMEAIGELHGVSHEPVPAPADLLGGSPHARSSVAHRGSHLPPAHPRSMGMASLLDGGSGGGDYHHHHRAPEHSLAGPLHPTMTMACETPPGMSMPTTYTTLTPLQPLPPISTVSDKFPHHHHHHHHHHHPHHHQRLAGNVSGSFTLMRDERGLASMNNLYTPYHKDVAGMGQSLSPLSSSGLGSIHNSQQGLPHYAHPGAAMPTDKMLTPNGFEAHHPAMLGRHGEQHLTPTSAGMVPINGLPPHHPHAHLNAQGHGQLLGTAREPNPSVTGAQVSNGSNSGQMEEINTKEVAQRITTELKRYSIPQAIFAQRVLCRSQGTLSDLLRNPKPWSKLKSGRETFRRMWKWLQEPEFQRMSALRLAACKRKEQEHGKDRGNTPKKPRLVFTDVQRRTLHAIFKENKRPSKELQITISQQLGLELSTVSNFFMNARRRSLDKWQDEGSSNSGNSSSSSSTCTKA
Chain of Heat shock factor protein 1 (Homo sapiens) (Q00613 whole entry, looked up): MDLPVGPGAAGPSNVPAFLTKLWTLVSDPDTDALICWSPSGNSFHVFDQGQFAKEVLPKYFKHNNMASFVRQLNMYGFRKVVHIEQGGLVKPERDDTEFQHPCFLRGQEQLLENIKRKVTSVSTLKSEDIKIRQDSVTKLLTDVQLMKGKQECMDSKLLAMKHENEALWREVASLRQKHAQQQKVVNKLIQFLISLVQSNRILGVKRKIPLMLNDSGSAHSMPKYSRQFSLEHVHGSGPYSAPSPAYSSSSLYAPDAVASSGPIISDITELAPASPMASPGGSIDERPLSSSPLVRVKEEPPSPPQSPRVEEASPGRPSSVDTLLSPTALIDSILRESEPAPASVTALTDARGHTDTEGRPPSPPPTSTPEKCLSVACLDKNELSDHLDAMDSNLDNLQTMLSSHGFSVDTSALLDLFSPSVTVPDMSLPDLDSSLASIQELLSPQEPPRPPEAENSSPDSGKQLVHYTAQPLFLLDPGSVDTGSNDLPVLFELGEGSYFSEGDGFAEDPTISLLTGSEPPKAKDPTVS
Chain of Transcription factor E2F1 (Homo sapiens) (Q01094 whole entry, looked up): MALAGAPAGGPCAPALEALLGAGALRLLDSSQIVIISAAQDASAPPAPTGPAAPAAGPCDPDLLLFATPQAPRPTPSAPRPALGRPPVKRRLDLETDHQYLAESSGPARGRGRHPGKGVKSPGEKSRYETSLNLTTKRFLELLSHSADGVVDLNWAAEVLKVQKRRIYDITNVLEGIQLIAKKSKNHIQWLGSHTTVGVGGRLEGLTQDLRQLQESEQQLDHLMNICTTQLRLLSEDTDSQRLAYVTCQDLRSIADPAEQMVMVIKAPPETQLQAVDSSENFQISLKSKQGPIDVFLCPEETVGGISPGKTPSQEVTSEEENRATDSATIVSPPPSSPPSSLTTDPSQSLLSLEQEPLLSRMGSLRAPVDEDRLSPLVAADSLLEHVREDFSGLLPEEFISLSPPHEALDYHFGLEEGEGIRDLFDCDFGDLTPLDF
Chain of Hypoxia-inducible factor 1-alpha (Homo sapiens) (Q16665 whole entry, looked up): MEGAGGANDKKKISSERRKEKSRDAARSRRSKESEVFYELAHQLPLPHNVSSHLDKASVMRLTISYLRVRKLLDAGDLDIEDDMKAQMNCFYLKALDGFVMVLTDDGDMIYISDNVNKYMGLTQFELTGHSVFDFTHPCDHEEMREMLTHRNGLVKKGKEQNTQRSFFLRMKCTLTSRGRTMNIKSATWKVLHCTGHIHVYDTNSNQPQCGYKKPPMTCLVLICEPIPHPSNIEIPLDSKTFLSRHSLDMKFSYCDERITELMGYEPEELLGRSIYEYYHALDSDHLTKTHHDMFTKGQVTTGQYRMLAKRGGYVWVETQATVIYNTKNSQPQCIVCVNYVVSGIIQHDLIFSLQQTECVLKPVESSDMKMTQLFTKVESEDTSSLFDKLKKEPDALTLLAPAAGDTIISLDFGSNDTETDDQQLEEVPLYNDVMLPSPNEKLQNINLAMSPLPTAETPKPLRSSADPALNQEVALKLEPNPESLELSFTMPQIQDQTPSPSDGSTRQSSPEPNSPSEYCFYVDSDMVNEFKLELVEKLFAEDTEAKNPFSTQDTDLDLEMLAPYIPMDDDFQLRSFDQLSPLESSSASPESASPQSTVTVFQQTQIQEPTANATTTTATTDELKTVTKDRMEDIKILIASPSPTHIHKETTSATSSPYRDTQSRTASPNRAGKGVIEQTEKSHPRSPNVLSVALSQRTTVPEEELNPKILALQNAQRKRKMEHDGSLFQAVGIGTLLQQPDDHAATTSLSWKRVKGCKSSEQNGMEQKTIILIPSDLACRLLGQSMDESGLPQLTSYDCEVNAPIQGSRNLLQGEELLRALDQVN
Chain of Hepatocyte nuclear factor 3-beta (Homo sapiens) (Q9Y261 whole entry, looked up): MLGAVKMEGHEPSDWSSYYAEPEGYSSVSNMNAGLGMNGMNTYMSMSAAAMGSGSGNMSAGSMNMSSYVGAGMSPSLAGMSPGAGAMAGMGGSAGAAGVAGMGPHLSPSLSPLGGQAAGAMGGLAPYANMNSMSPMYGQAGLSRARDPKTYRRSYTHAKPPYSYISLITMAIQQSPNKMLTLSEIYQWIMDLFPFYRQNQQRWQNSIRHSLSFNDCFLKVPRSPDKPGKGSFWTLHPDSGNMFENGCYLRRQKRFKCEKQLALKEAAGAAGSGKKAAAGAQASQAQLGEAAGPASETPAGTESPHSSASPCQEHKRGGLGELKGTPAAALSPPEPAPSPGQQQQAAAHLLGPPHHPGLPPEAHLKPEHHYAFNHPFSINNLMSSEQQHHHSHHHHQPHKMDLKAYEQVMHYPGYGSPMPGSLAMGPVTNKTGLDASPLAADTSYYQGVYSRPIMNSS

Consider `CCCCOC(=O)c1ccccc1`, for which the result in [1], in experiment [2], in [3], in experiment [4], in [5] and in experiment [6] was inactive. For the same compound, the compound was called inactive in experiment [7], in experiment [8], in experiment [9], in experiment [10], in experiment [11] and in experiment [12]. The result in experiment [13], in experiment [14], in experiment [15] and in [16] was inactive.

Regarding `FC(F)(F)COC(OCC(F)(F)F)OCC(F)(F)F`, the compound was classed as inactive in experiment [1], in experiment [2], in experiment [3], in [4], in [5] and in experiment [6]. For the same compound, the compound was called inactive in [7], in experiment [8], in experiment [9], in experiment [10], in [11] and in [12]. In addition, the outcome in experiment [13], in experiment [14], in experiment [15], in experiment [17], in experiment [18] and in experiment [16] was inactive. In addition, in experiment [19], the outcome was inactive.

Regarding `Cc1ncc([C@@H](CCCCCCc2ccc3c(n2)NCCC3)CC(=O)O)cn1`, the call in experiment [1], in experiment [2], in experiment [3], in experiment [4], in experiment [5] and in experiment [6] was inactive. Further, the outcome in experiment [20], in experiment [7], in experiment [8], in [9], in [10] and in experiment [12] was inactive. Moreover, the call in experiment [13], in [14], in experiment [15], in [17] and in experiment [18] was inactive.

The AC50 is the concentration at which the activity in the assay is half-maximal. `c1ccc(C(O[C@@H]2CCCN(CCc3ccc4c(c3)OCO4)C2)c2ccccc2)cc1`: the call in experiment [1], in experiment [2], in [3], in [5], in experiment [7] and in experiment [8] was inactive. Besides, the outcome in experiment [9], in experiment [10], in experiment [11], in [12], in experiment [13] and in experiment [14] was inactive. Also, the AC50 is 33 µM (active) in experiment [4], 13.8 µM (active) in [6], 47.1 µM (active) in experiment [15] and 55 µM (active) in experiment [18].

As to `OC[C@H]1O[C@@](CO)(O[C@H]2O[C@H](CO)[C@@H](O)[C@H](O)[C@H]2O)[C@@H](O)[C@@H]1O`, the compound was called inactive in [1], in experiment [2], in [3], in experiment [4], in experiment [5] and in [6]. The outcome in experiment [20], in [7], in [8], in experiment [9], in [10] and in experiment [12] was inactive. The compound was classed as inactive in [13], in experiment [14], in [15], in experiment [18] and in [19].

`FC(F)(F)C(F)(F)C(F)(F)C(F)(F)C(F)(F)C(F)(F)I`: the call in experiment [1], in experiment [2], in [3], in experiment [4], in experiment [5] and in [7] was inactive. Besides, the outcome in experiment [8], in experiment [9], in experiment [10], in experiment [11], in experiment [12] and in experiment [13] was inactive. Further, the call in experiment [14], in experiment [15], in [18], in experiment [16] and in experiment [19] was inactive. In experiment [6], the AC50 was 24 µM (active) and 27.1 µM (active).

Turning to `CC[C@H](C)C(=O)O[C@H]1C[C@H](O)C=C2C=C[C@H](C)[C@H](CC[C@@H](O)C[C@@H](O)CC(=O)O)[C@H]21`, the call in experiment [1], in [2], in experiment [3], in [4], in experiment [5] and in experiment [6] was inactive. Besides, the call in [20], in experiment [7], in experiment [8], in experiment [9], in experiment [10] and in experiment [11] was inactive. In addition, the outcome in [12], in [14], in experiment [15] and in experiment [18] was inactive.
